Screens as filed in PubChem BioAssay.
Only some compounds are listed: those with a hit (about 3.7% of all), similar ones and a draw of the others.
Mtb betalactam – beta-lactam sensitization of Mtb H37Rv | M. tuberculosis H37Rv growth with meropenem, percent inhibition | inhibition, % at 25 µM | 0.27% of 330,000 active; call rule not given here;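 also: growth measured after seven days incubation then overnight dye step; 0% = bacteria only wells and 100% = bacteria with antibiotic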
Mtb FBA inh – Mtb fructose-bisphosphate aldolase inhibition; P9WQA3; purified M. tuberculosis FBA, fluorescence read-out; inhibition, % at 1 µM; 2.3% of 360,000 active; in the data active = inhibition above about 27%;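 also: 0% = vehicle and 100% = reference inhibitor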
Rv3671c inh – inhibits the M. tuberculosis serine protease Rv3671c; P9WHR9; inhibition, % at 5.96 µM; 0.048% of 320,000 active; in the data active = inhibition above about 38%;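 also: extracellular domain of Rv3671c used as enzyme; 0% = enzyme with DMSO and 100% = no enzyme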
Target sequence (P9WHR9 whole entry, looked up, the tested form may be a part): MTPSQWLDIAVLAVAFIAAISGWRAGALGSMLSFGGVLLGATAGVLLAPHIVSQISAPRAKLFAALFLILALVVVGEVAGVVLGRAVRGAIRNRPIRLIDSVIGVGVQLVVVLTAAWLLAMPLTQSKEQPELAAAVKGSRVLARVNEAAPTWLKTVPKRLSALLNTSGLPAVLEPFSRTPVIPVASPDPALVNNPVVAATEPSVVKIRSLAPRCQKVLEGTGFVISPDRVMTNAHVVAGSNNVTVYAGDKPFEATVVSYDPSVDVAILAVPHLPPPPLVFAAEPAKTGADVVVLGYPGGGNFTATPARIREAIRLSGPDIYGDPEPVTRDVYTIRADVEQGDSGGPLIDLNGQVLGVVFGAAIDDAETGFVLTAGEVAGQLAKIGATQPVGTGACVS
UGM FP inh – Mtb UDP-galactopyranose mutase inhibition; purified UGM, fluorescence polarization probe displacement; inhibition, % at 10 µM; 0.06% of 320,000 active; in the data active = inhibition above about 10%, passing the limit was not always enough; inconclusive = no clear call, values can overlap the other calls
GDH-TPI counter – counter-screen for M. tuberculosis FBA inhibitors: GDH-TPI coupled enzymes; GDH-TPI coupled enzyme counterscreen, NADH absorbance; inhibition, % at 4.8 µM; 1.2% of 360,000 active; AID 588335; in the data active = inhibition above about 30%;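 also: 0% = DMSO wells and 100% = wells lacking the enzyme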
FadD28 binding – M. tuberculosis FadD28 bisubstrate binding inhibition | FadD28 bisubstrate probe binding, fluorescence polarization | inhibition, % at 12.5 µM | 0.22% of 360,000 active | AID 588549; in the data active = inhibition above about 8.5%, passing the limit was not always enough; inconclusive = no clear call, values can overlap the other calls
An asterisk follows results filed as active; ? = inconclusive; · = no result given; + = active, no number.

SMILES	Mtb betalactam	Mtb FBA inh	Rv3671c inh	UGM FP inh	GDH-TPI counter	FadD28 binding
COC(=O)c1cc2c(s1)-c1ccccc1CC2	9	94*	-2	0	6	-2
COc1ccc2c(c1)c(C(=O)N/N=C/c1cn(C)c3ccccc13)c(C)n2C	7	-3	0	0	37*	-1
Cc1ccsc1/C=N/N=C/c1sccc1C	-6	0	-7	0	33*	1
CCn1c(=NC(=O)c2cccc(N3C(=O)CCC3=O)c2)sc2c(C)ccc(OC)c21	66	6	-37	0	38*	-3
COc1ccc(CC(=O)c2ccc(O)cc2O)cc1	-3	2	6	-1	43*	-1
O=c1oc2cc(OCc3ccc(F)cc3F)ccc2cc1-c1ccccn1	15	18	5	4	7	0
O=C(Nn1c(O)c(C=C2N=c3ccccc3=N2)sc1=S)c1ccccc1	70	-10	-5	0	24	15*
Cc1ccc(N=Cc2c(O)n(C)c(=O)n(C)c2=O)cc1	2	-2	-11	0	35*	-1
COC(=O)c1cc(Cl)ccc1NCC(N)c1ccccc1 (stereo not drawn)	·	115*	·	·	·	-2
COc1ccc(-c2ccnc3nc(N4CCOCC4)nn23)cc1	5	84*	1	-2	34*	-2
CCN(C(=O)COC(=O)c1cc2ccccc2cc1O)C1CCS(=O)(=O)C1 (stereo not drawn)	3	-1	-3	2	-7	-5
CCCCn1c(NS(=O)(=O)c2ccc(C)cc2)c(C(=O)OCC)c2nc3ccccc3nc21	7	16	-151	-2	8	-2
COc1ccccc1/C=C/C=N/NC(=O)c1ccncc1	99	-6	-7	1	44*	-1
O=C(NN1C(=O)c2ccccc2NC1c1ccco1)c1ccc(Br)cc1 (stereo not drawn)	0	0	-5	3	-2	-1
O=S1c2ccccc2-c2ccccc21	·	1	·	·	-1	-2
CN(C(=O)c1cccc(NC(=O)Cc2ccc(NC(=O)C3CCCN(C(=O)C4CC4)C3)cc2)c1)C1CCCC1 (stereo not drawn)	·	-1	·	·	5	-3
O=[N+]([O-])c1cc(C(F)(F)F)ccc1NCCc1c[nH]c2ccc(O)cc12	·	-7	12	1	9	12*
Nc1ccc2nc3c(=O)n(CCc4ccccc4)c(=O)[nH]c3nc2c1	-5	-11	-24	?	5	-1
C=CCn1c(-c2ccccc2)nc2nc3ccccc3nc21	-7	126*	-2	-4	39*	-4
COc1ccccc1/C=C/C=N/NC(=O)c1cc(-c2ccc(C)o2)[nH]n1	99	0	-14	-4	44*	-3
CC1(C(=O)Nc2cnc3ccccc3c2)CCN1Cc1ccc(OC(F)(F)F)cc1 (stereo not drawn)	·	-2	·	·	-4	-5
O=[N+]([O-])c1ccc(O)c(C2=NNC(c3ccccc3F)C2)c1 (stereo not drawn)	-2	8	8	2	36*	-2
O=C(O)c1ccc(S(=O)(=O)Nc2ccc3c(c2)OCCO3)cc1	-3	-3	2	8	-7	-3
CCCCC(=O)N(C)c1c(C)nc2ccc(C(=O)Nc3cccc(OC)c3)cn12	·	-4	·	·	6	-2
CC(C)NC(=O)NC(=O)COC(=O)C1CCCN1C(=O)c1cccs1 (stereo not drawn)	-11	6	7	-1	9	-2
SMILES	Mtb betalactam	Mtb FBA inh	Rv3671c inh	UGM FP inh	GDH-TPI counter	FadD28 binding
Cc1cc(C(=O)N/N=C/C=C/c2ccc([N+](=O)[O-])cc2)n[nH]1	-4	1	6	1	41*	-1
Cc1cc(NC(=O)c2sc3ccccc3c2O)no1	11	+	·	5	9	0
COc1ccc(-c2[nH][nH]c(=O)c2NC(=O)c2ccccc2Br)cc1	·	1	·	·	·	0
COc1ccc(-c2cc3ccc(OCC(C)=O)cc3oc2=O)cc1	7	155*	-6	-1	15	-3
CC(C)(C)c1ccc(C(=O)NC(=S)Nc2nc3c(s2)CCCC3)cc1	3	6	-3	0	8	-2
CCCc1nc2oc3c(NCC4CCCO4)ncnc3c2c2c1COC(C)(C)C2 (stereo not drawn)	-2	12	3	0	-13	-3
COc1ccc(/C=N/NC(=O)C(=O)Nc2ccccn2)cc1OC	-7	-2	1	-2	43*	-2
C(=N\n1cnnc1)/c1ccc(N2CCOCC2)cc1	-9	5	1	4	34*	-1
